Compound activity from PubChem.
A549 tox = Nrf2 qHTS screen for inhibitors: counterscreen for cytotoxicity; A549 ARE-Fluc cells, CellTiter-Fluor viability, 18-24 h; Potency, µM (highest dose often 46 µM), actives largely listed as inhibitors; 390,000 compounds, 0.16% hits; AID 504648, 2011
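A549 ARE-Fluc cells in 5% FBS OPTI-MEM, 5000 cells/well, rested 2 h then exposed to compounds in concentration-response for 18-24 h at 37 °C. Viability by CellTiter-Fluor fluorescence (Ex 405/Em 525) after 30 min; luciferase luminescence (BugLite, 15 min, RT) read afterwards.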
Nrf2 ARE act = qHTS of Nrf2 Activators; AREc32 ARE-luciferase reporter (MCF7-derived line), luminescence, 24 h; Potency, µM (highest dose often 46.1 µM), most hits filed as activators; 410,000 compounds, 0.31% hits; AID 624171, 2012; further: nearly all actives have a fitted effect of over 65% in size
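Each well held 1000 AREc32 cells, which were incubated with compound for 24 hr at 37 deg C after overnight attachment, and ARE reporter activity was quantified by firefly luciferase luminescence.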
BRCA1 expr up = qHTS Assay to Identify Small Molecule Activators of BRCA1 Expression | 380,000 compounds, 1.1% hits | Potency, µM (highest dose often 46.1 µM), most hits filed as activators | MCF7-BRCA1-FFLuc reporter, luminescence, 48 h; response scale: scaled: vehicle 0%, 10 µM genistein 100%; further: nearly all actives have a fitted effect of over 80% in size
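MCF7-BRCA1-FFLuc cells, 2000/well in phenol-red-free MEM, attached 2 h then treated 48 h at 37 C. Luciferase luminescence read 15 min after reagent; normalized to genistein maximum activation (10microM) and DMSO, concentration-response fitted.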
Nrf2 block = Nrf2 qHTS screen for inhibitors; A549 ARE-Fluc reporter, luciferase luminescence, 18-24 h; Potency, µM (series often up to 46 µM), hits mostly inhibitors; 360,000 compounds, 2.1% hits; AID 504444, 2011; further: nearly all actives have a fitted effect of over 60% in size
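Nrf2 activity is the BugLite luminescence, read 15 min after reagent at room temperature, following CellTiter-Fluor cytotoxicity readout (30 min, 37C). Compound titrations were applied for 18-24 h to 5000 A549 ARE_Fluc cells/well in 5% FBS OPTI-MEM.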
IL-2 act = qHTS of IL-2 Activators | IL-2 activation reporter assay, cell-based qHTS; stimulated with anti-CD3/CD4/CD28 beads; in transgenic mouse T cells | activation, % (series mostly up to about 46 µM) | 360,000 compounds, 0.065% hits; in the data active means activation above about 50%; inconclusive means mostly about 30% to 49%
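Readout is EGFP and DsRed signal by fluorescent plate cytometry after 18 h at 37 degrees C. Transgenic mouse T cells (750/well) received compound for 60 min before bead stimulation (anti-CD3, anti-CD4, anti-CD28); memory T cells served as non-tolerant control.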
p53 reactivation = qHTS assay for re-activators of p53 using a Luc reporter | H1299 p53-A138V BP100-luciferase reporter, luminescence, 24 h | 320,000 compounds, 0.063% hits | AID 504706, 2011 | Potency, µM (titrated, usually from 92.2 µM), hits mostly activators; further: nearly all actives have a fitted effect of over 45% in size
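H1299 (p53-null), stable ts p53-A138V + BP100-Luc; 1000 cells/well, Opti-MEM/10% FBS; cpd 4 pt, 1:5; 24 h, 37 deg C, 5% CO2; detection reagent 10 min RT; luminescence.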
A number is an active result; [ ] = dose if it differs, or a comment. Rows were chosen to be rich in hits. Some 3.2% of all compounds tested hit in one or more screens of this group. Unless noted, the call rests on the fitted dose curve; in most records, active means well fitted curve in the direction sought with a large enough effect; inconclusive means small, poorly fitted or top-dose-only effect, or another doubt; inactive means no such curve, though single readings can be large; an effect the other way counts as inactive or inconclusive.

For O=C(Nc1ccc(F)cc1)N1CCC(c2nc3c(nnn3Cc3cccc(Cl)c3)c(=O)[nH]2)CC1 the results were A549 tox inconclusive, Nrf2 ARE act inactive, BRCA1 expr up inactive, Nrf2 block 21µM, IL-2 act inactive and p53 reactivation inactive.
Cc1cccc(Cc2c(C)nc3c(C(=O)N4CCN(Cc5ccc6c(c5)OCO6)CC4)cnn3c2C)c1 was read as A549 tox inactive[1.84 µM], Nrf2 ARE act inactive, BRCA1 expr up inactive, Nrf2 block 18.4µM, IL-2 act inactive and p53 reactivation inactive.
Screening Fc1ccccc1NC(=S)NCCc1cccc(Cl)c1 returned A549 tox inactive, Nrf2 ARE act inactive, BRCA1 expr up 7.94µM, Nrf2 block inactive, IL-2 act inactive and p53 reactivation inconclusive.
For CCN(CC)/[N+]([O-])=N/OCOC(=O)C(C)c1ccc(CC(C)C)cc1 (stereo unspecified) the results were BRCA1 expr up inactive.
Screening O=c1nc2c(O)cccn2c2c1c(=O)[nH]c1ccccc12 returned A549 tox inactive, Nrf2 ARE act 5.62µM, BRCA1 expr up inactive, Nrf2 block inactive, IL-2 act inactive and p53 reactivation inactive.
COc1ccc(C)cc1NC(=O)c1cc2ccccn2n1 was read as A549 tox inactive, Nrf2 ARE act inactive and Nrf2 block inactive.
Screening CCOC(=O)c1ccc(NS(=O)(=O)c2ccc3c(c2)n(C)c(=O)n3C)cc1 returned A549 tox inactive, Nrf2 ARE act inactive, BRCA1 expr up inactive, Nrf2 block 21µM, IL-2 act inactive and p53 reactivation inactive.
For COC(=O)c1sccc1NC(=O)Nc1ccc(C)c(C)c1 the results were A549 tox inactive, Nrf2 ARE act inconclusive, BRCA1 expr up inactive, Nrf2 block inconclusive, IL-2 act inactive and p53 reactivation inconclusive.
For O=[N+]([O-])c1nn(-c2ccc3c(c2)OCCO3)n(O)c1=NC1CCN(Cc2ccccc2)CC1 the results were A549 tox inactive, Nrf2 ARE act inactive, BRCA1 expr up inactive, Nrf2 block inactive, IL-2 act inactive and p53 reactivation inactive.
CCc1ccccc1NC(=O)CN1CCCN(Cc2cc(C)ccc2C)S1(=O)=O was read as A549 tox inactive, Nrf2 ARE act inactive and Nrf2 block inconclusive.
For O=C(O)CCNc1ccc(NCCC(=O)O)c2c1C(=O)c1ccccc1C2=O the results were A549 tox inactive, Nrf2 ARE act inactive, BRCA1 expr up inactive, Nrf2 block inconclusive, IL-2 act inactive and p53 reactivation inactive.
Screening CCC1CCCCN1C(=O)CSc1nc(-c2ccc(OC)cc2)cc(C(F)(F)F)n1 (stereo unspecified) returned A549 tox inactive, Nrf2 ARE act inactive, BRCA1 expr up inactive and Nrf2 block 21µM.
Cn1c2c(c3cnc4cc(Cl)ccc4c31)CN(Cc1ccc(Cl)cc1)CC2 was read as A549 tox inconclusive, BRCA1 expr up inactive and Nrf2 block inactive.
Screening O=C(CN1CCOCC1)Nc1ccccc1Sc1ccc(Cl)cc1 returned A549 tox inactive, Nrf2 ARE act inactive, BRCA1 expr up inactive, Nrf2 block 29µM, IL-2 act inactive and p53 reactivation inactive.
For O=S(=O)(c1cccc(F)c1)N1CCN(c2nc(-c3cccs3)nc3ccccc23)CC1 the results were A549 tox inactive, BRCA1 expr up inactive and Nrf2 block inactive.
Cc1cccc(CNC(=O)CCCN2C(=O)CCn3nc(-c4cn(C)c5ccccc45)cc32)c1 was read as A549 tox inactive and Nrf2 ARE act inactive.
Screening Cn1c(SCc2c(F)cccc2Cl)nnc1-c1cccs1 returned A549 tox inactive, Nrf2 ARE act inactive, BRCA1 expr up 3.98µM, Nrf2 block inactive, IL-2 act inactive and p53 reactivation inconclusive.
For CCOc1ccccc1NC(=O)CN1C(=O)COc2ccc(S(=O)(=O)N3CCCCCC3)cc21 the results were A549 tox inactive, Nrf2 ARE act inactive and Nrf2 block inactive.
For CCS(=O)(=O)N1CCN(c2ncnc3sc(C)c(C)c23)CC1 the results were A549 tox inactive, Nrf2 ARE act inactive, BRCA1 expr up inactive, Nrf2 block inactive, IL-2 act inactive and p53 reactivation inactive.
CCC(Oc1ccccc1)C(=O)Nc1cc(C)on1 (stereo unspecified) was read as A549 tox inactive, Nrf2 ARE act inactive, BRCA1 expr up inactive, Nrf2 block inactive, IL-2 act inactive and p53 reactivation inactive.
Cc1c(CN(C)C(=O)c2cc(-c3ccccc3)nc3ccc(Br)cc23)cnn1C was read as A549 tox inactive, Nrf2 ARE act inactive and Nrf2 block 9.2µM.
`O=C(/C=C/c1ccccc1)NC(NC(=S)Nc1cccc(Cl)c1)C(Cl)(Cl)Cl` (stereo unspecified) gave A549 tox inconclusive, Nrf2 ARE act inactive, BRCA1 expr up inactive, Nrf2 block 7.3µM, IL-2 act inactive and p53 reactivation inactive.
CC(C)Sc1nc(N)nc(-c2cccs2)c1C#N was read as A549 tox inactive, Nrf2 ARE act inconclusive, BRCA1 expr up 3.98µM, IL-2 act inactive and p53 reactivation inactive.
Cc1ncc(C[n+]2csc(C)c2C)c(N)n1 was read as A549 tox inactive, Nrf2 ARE act inactive, BRCA1 expr up inactive, Nrf2 block inactive, IL-2 act inactive and p53 reactivation inactive.
`CSc1cccc(NS(=O)(=O)c2ccc3c(c2)oc(=O)n3C)c1` gave A549 tox inactive, Nrf2 ARE act inactive, BRCA1 expr up inactive, Nrf2 block 26µM, IL-2 act inactive and p53 reactivation inactive.
For CC(OC(=O)c1cccc(NS(C)(=O)=O)c1)C(=O)Nc1ccc2c(c1)OCO2 (stereo unspecified) the results were A549 tox inactive, Nrf2 ARE act inactive, BRCA1 expr up inactive, Nrf2 block 23.1µM, IL-2 act inactive and p53 reactivation inactive.
Screening O=C(NCc1cccs1)c1cc(-c2cccc(Cl)c2)on1 returned A549 tox inactive, Nrf2 ARE act inactive, BRCA1 expr up inactive, Nrf2 block inconclusive, IL-2 act inactive and p53 reactivation inconclusive.
Clc1ccccc1OCc1nnc(-c2ccccc2Br)o1 was read as A549 tox inactive, Nrf2 ARE act inactive, BRCA1 expr up 3.98µM, Nrf2 block inconclusive, IL-2 act inactive and p53 reactivation inconclusive.
For Cc1cc(=O)oc2cc(OCC(=O)Nc3c(C(C)C)cccc3C(C)C)ccc12 the results were A549 tox inactive, Nrf2 ARE act inactive and Nrf2 block inactive.
